Inconclusive results are not listed. Activity calls are given as the source filed them.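 How the source made its calls, unless noted: active means efflux inhibition above 0.42, the validation set average plus 4 SD; inconclusive means no clear call, values can overlap the other calls; inactive means the rest.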

Experiment [1] can be described thus: yeast TOR pathway RPL19A-GFP modulators, primary screen, cell-based, S. cerevisiae, multiplex flow cytometry (AID 1862; in the data active means percent of DMSO control GFP below about 86%;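 further: lower values mimic rapamycin by blocking the RPL19A rise seen in DMSO cells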). The following applies: S. cerevisiae RPL19A-GFP strain, flow cytometry fluorescence, 3 h; at 10 µM; stronger effect = lower value.
Experiment [2] can be described thus: modulators of MEP2-GFP levels in yeast, primary screen, S. cerevisiae, multiplex flow cytometry (AID 1867;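 active means GFP response, as percent of the DMSO control, above the screen-wide mean plus 3 SD, about 139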;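 further: median GFP channel fluorescence of barcode-gated MEP2-GFP cells measured by flow cytometry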). The following applies: S. cerevisiae MEP2-GFP strain, 3 h, at 10 µM, stronger effect = higher value, 100% means same as DMSO wells. For orientation: A flow cytometer gives signals particle by particle.
Experiment [3] can be described thus: modulators of CIT2-GFP expression in yeast, primary screen, S. cerevisiae, GFP fusion, multiplex flow cytometry (AID 1870;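 active means percent response above a set limit, the screen-wide mean plus 3 SD, cut at about 130% in these data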;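 further: barcoded CIT2-GFP strain pooled with four other GFP strains with rapamycin as positive control; median GFP fluorescence per well over plate mean of DMSO wells so 100% = DMSO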). The following applies: 3 h, at 10 µM, stronger effect = higher value.
The nature of experiment [4]: modulators of LAP4-GFP expression in yeast, primary screen, S. cerevisiae, multiplex flow cytometry (AID 1873;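 active means GFP signal, as percent of the solvent control, above the screen mean plus 3 SD, about 149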). The following applies: 3 h, at 10 µM, stronger effect = higher value.
Experiment [5] can be described thus: modulators of AGP1-GFP expression in yeast TOR pathway, primary screen, cell-based, multiplex flow cytometry, S. cerevisiae (AID 1887;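 active means GFP signal above the screen-wide mean plus 3 SD, that is over about 124.5% of the solvent control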;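 further: AGP1-GFP fusion strain of S. cerevisiae within a five-strain barcoded multiplex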). The following applies: 3 h, at 10 µM, stronger effect = higher value.
Experiment [6] can be described thus: inhibitors of CD8+ T cell-vesicle binding, pilot screen, LFA-1/ICAM-1 modulator project, MLPCN validation set, flow cytometry (AID 2523;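 active means response below a set limit, under 55% cells CD8-positive and vesicle-bound, and CD8 cells' 90th-percentile brightness under 279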;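 on vesicle binding response: mean PE anti-B7-1 fluorescence of CD8+ cells relative to row control; 100% = QL9-loaded vesicles with DMSO vehicle in the same plate row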). The following applies: 2C mouse CD8+ T cells, at 7 µM, stronger effect = lower value; double positive events: measured here: CD8+/vesicle+ event percentage.
For experiment [7], the target named is Integrin beta-1 (Homo sapiens) + Integrin alpha-4 (Homo sapiens) (UniProt P13612+P05556). In words: inhibition of HUTS-21 binding to VLA-4, pilot screen, VLA-4 allosteric modulator project, U937 cells, HUTS-21 mAb, flow cytometry, validation set (AID 2674;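 active means inhibition above 50%, about 3 SD of the validation set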;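 further: antibody binding induced by the VLA-4 ligand LDV present at three times its Kd; 0% = LDV ligand with antibody and no compound and 100% = antibody without LDV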). The following applies: HUTS-21 LIBS mAb binding, at 6.7 µM, stronger effect = higher value, binding induced by LDV ligand.

A short description of experiment [8]: superoxide lowering in aged yeast cells, pilot screen, validation compound set (AID 2706;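 active means superoxide response below 65% of plate, a cut near 3 SD across the whole screen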;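 further: yeast exposed to compound for one week at 30 degrees C before staining; 100% = mean of all compound wells on the same plate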). The following applies: S. cerevisiae aging, superoxide DHE fluorescence; at 10 µM, stronger effect = lower value.
In experiment [9] the target is Beta-adrenergic receptor kinase 1 (Homo sapiens) (UniProt P25098). In words: GRK2 binders displacing RNA aptamer, biochemical, validation, human GRK2, bead flow cytometry (AID 488806;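 active means aptamer binding inhibition above 30%, about 3 SD of noise from non-fluorescent compounds; inactive means inhibition at or below 30%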). The following applies: bead-bound GRK2, FAM-aptamer displacement, at 10 µM, stronger effect = higher value.
Experiment [10] deals with AP-2 complex subunit beta (Homo sapiens) (UniProt P63010). In words: inhibitors of arrestin peptide binding to AP2, pilot screen, biochemical, validation set, GST-AP2 beads, flow cytometry (AID 504541;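 active means inhibition above 54%, about 3 SD of non-fluorescent compounds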;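 further: AP2 carries R879A mutation and is captured from E. coli lysate; bead-bound FITC arrestin peptide fluorescence measuring arrestin peptide binding to AP2; 0% = DMSO wells and 100% = excess unlabeled arrestin peptide control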). The following applies: FITC arrestin peptide, at 10 µM, stronger effect = higher value, AP2 beta2 appendage fragment, R879A mutant.
Experiment [11] can be described thus: yeast V-ATPase proton transport modulators, S. cerevisiae, pHLuorin, HTS validation (AID 504600; in the data active means response above about 15%;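 further: plate controls were DMSO for no effect and reference compound for full effect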). The following applies: S. cerevisiae pHLuorin cytosolic pH, at 10 µM, stronger effect = higher value.
The subject of experiment [12] is anti-desmoglein-3 scFv antibody binding to human DSG3. In words: inhibitors of anti-DSG3 scFv binding to DSG3, pilot screen, biochemical, validation compound set, bead-based, flow cytometry (AID 588368;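 active means binding below the plate cutoff, the plate median minus 3 SD, with a reading above zero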;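 further: signal is the median channel fluorescence of bead-bound GFP antibody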). The following applies: Protein G beads, DSG3-Fc, scFv-GFP binding, at 10 µM, stronger effect = lower value.
A short description of experiment [13]: inhibitors of fungal efflux pumps CDR1, CDR2, MDR1, pilot screen, validation compound set, multiplex, phenotypic (AID 588506).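 Further: Nile Red retained in cells so higher fluorescence means more efflux inhibition; 0 = negative control wells and 1 = enniatin B 25 µM full block.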 The following applies: S. cerevisiae pump-expressing triplex, Nile Red efflux flow cytometry; at 10 µM; stronger effect = higher value; the pumps come from Candida albicans.
The target in experiment [14] is ATP-binding cassette sub-family B member 6 (Homo sapiens) (UniProt Q9NP58). Nature of the experiment: ABCB6 transporter inhibitors, pilot screen, K562-ABCB6 cells, flow cytometry, validation set (AID 588550;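 active means inhibition above the screen-wide mean plus 3 SD, about 51%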;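 further: 0% = DMSO wells and 100% = benzethonium chloride 70 µM positive control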). The following applies: K562-ABCB6 porphyrin accumulation, 1 h, at 10 µM, stronger effect = higher value.
The nature of experiment [15]: promoters of myeloid differentiation in arrested cells, primary screen, cell-based, GFP/MAC1 double positive, flow cytometry, validation set (AID 588685;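 active means differentiation response of at least 50%, scaled between solvent and reference control, from cells with both markers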;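 further: compound exposure lasts four days before antibody staining and flow analysis; 0% = DMSO wells and 100% = 5 µM fulvestrant positive control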). The following applies: ER-HoxA9 marrow cells, stronger effect = higher value, normalized: vehicle 0, fulvestrant 100.
Experiment [16] deals with Beta-2 adrenergic receptor (Homo sapiens) (UniProt P07550). In words: beta2AR agonists driving receptor internalization, pilot screen, cell-based, FAP fluorogen, flow cytometry, validation set (AID 504459;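 active means percent response above 42, roughly 3 SD of non-fluorescent test compounds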;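 further: agonist-driven loss of surface beta2AR via internalization measured by FAP dye flow cytometry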). The following applies: Am2.2-beta2AR cells, FAP surface receptor flow cytometry; at 10 µM; stronger effect = higher value.
Chain of Beta-2 adrenergic receptor (Homo sapiens) (P07550 whole entry, looked up): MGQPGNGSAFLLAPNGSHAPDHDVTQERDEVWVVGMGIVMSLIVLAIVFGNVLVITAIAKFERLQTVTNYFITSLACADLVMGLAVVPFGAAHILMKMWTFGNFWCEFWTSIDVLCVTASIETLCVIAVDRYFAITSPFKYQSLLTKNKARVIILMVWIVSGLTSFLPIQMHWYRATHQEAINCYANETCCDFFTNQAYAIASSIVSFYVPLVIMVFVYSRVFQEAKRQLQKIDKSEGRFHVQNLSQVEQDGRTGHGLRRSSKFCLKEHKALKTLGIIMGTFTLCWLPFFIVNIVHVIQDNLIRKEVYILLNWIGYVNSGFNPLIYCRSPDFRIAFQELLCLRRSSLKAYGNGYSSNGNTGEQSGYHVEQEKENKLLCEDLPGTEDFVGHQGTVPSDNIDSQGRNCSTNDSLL

Chain of Integrin beta-1 (Homo sapiens) + Integrin alpha-4 (Homo sapiens) (P05556 whole entry, looked up): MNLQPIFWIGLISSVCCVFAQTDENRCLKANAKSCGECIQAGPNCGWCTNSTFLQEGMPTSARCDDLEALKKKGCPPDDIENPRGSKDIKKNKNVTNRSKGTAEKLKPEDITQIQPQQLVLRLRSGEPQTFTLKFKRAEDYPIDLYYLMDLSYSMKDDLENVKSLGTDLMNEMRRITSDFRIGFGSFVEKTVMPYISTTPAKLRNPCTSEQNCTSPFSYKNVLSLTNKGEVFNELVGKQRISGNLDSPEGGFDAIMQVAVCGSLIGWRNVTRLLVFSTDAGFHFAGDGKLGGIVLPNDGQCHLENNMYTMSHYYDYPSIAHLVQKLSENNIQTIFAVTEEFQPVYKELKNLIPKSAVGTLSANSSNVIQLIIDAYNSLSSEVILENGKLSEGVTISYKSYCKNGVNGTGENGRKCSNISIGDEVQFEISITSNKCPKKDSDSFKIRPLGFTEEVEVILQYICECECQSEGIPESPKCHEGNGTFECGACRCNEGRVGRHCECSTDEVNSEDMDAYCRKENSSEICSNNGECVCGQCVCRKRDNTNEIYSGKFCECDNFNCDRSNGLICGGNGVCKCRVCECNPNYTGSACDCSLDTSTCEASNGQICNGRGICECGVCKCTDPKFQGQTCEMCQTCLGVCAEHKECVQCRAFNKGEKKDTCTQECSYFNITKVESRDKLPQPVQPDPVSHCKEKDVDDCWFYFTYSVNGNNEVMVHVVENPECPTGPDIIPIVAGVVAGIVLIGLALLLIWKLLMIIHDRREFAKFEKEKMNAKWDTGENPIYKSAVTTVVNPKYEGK
Chain of Integrin beta-1 (Homo sapiens) + Integrin alpha-4 (Homo sapiens) (P13612 whole entry, looked up): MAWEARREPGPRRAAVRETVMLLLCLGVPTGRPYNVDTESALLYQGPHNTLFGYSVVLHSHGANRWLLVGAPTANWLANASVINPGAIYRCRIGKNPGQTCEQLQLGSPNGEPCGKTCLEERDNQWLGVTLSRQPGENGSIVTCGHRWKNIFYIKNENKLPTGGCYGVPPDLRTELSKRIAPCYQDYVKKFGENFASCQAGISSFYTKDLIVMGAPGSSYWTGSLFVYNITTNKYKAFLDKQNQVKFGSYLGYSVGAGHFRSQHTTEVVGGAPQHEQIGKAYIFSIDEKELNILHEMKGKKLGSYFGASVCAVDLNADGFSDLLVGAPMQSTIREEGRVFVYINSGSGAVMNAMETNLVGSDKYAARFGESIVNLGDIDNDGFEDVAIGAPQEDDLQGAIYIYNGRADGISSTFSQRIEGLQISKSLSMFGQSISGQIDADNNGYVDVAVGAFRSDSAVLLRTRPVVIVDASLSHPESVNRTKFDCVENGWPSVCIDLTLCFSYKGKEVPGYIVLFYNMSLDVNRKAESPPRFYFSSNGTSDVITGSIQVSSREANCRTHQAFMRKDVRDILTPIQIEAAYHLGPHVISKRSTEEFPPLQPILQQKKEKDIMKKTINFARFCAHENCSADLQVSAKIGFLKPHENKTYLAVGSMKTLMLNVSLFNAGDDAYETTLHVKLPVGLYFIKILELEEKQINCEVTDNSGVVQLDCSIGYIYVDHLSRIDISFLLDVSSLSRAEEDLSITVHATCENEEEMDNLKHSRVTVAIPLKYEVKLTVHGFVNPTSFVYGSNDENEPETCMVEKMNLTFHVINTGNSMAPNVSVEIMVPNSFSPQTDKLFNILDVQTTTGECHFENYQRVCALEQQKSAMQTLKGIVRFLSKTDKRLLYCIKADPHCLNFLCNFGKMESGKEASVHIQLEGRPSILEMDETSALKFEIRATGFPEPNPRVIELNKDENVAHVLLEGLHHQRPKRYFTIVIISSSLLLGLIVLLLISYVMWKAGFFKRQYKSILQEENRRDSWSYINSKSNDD
Chain of Beta-adrenergic receptor kinase 1 (Homo sapiens) (P25098 whole entry, looked up): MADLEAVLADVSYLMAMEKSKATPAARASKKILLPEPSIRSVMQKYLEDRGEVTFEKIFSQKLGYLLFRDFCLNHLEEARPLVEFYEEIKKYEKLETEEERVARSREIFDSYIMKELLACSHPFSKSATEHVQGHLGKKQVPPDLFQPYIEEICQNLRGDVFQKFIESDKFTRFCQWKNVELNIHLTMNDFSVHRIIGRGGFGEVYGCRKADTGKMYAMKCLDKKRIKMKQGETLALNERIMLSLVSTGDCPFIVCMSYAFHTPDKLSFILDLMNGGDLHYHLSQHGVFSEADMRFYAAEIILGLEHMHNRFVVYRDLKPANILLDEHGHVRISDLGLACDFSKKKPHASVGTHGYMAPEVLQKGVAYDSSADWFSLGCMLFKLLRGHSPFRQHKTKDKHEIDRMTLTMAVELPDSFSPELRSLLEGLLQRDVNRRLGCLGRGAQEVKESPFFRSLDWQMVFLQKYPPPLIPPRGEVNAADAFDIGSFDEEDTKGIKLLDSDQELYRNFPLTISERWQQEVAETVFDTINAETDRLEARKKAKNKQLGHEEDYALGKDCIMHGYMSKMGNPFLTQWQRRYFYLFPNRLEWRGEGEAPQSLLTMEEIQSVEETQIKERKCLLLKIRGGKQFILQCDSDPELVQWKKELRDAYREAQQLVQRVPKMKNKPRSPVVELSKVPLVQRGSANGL
Chain of ATP-binding cassette sub-family B member 6 (Homo sapiens) (Q9NP58 whole entry, looked up): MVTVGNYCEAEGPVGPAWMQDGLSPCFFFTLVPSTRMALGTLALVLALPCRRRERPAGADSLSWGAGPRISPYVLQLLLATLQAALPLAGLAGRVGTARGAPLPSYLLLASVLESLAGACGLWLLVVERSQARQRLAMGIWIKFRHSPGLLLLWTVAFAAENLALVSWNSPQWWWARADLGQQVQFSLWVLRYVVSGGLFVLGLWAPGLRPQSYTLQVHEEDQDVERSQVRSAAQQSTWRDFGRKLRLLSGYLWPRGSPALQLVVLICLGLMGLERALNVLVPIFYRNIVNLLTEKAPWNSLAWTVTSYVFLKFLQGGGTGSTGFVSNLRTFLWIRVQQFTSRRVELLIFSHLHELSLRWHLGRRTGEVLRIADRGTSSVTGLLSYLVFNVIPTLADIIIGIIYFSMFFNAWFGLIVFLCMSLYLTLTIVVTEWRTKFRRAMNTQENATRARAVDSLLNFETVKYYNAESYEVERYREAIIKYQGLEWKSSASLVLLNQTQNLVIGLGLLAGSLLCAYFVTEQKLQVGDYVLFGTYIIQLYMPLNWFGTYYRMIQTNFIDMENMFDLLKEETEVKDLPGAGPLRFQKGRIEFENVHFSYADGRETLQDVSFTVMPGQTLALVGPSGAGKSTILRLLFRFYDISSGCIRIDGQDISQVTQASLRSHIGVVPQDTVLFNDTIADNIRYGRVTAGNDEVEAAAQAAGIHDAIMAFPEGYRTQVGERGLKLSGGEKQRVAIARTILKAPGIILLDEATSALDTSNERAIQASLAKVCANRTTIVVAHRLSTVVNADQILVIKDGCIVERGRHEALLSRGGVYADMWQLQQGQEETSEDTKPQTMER
Chain of AP-2 complex subunit beta (Homo sapiens) (P63010 whole entry, looked up, the tested form may be a part, one chain of several): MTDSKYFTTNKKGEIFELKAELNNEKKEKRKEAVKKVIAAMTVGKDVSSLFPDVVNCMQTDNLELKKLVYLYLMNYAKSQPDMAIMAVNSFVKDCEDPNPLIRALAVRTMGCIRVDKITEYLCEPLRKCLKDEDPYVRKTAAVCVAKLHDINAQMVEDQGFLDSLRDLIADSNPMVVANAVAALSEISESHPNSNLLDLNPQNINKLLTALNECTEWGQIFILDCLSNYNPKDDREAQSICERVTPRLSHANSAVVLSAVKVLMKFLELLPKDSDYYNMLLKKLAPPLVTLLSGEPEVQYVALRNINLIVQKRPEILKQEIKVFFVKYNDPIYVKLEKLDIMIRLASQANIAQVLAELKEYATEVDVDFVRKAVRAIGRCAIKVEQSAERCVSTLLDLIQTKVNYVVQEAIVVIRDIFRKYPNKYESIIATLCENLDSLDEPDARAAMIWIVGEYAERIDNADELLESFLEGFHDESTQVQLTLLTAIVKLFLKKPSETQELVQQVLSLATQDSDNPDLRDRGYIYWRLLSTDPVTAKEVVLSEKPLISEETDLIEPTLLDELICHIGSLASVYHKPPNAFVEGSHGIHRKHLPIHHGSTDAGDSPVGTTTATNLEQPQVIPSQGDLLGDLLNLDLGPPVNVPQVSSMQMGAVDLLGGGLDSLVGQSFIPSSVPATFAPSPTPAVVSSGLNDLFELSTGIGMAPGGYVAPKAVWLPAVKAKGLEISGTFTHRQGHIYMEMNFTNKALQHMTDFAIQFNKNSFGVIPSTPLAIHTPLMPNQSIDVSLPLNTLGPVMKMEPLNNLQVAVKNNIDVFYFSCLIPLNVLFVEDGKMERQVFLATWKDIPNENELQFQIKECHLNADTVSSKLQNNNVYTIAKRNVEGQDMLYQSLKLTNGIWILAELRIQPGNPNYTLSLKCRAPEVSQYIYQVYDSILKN

By inhibition is commonly meant the drop in the measured response relative to a control, in per cent. As for `C[C@]12CC[C@H]3C(=CCc4cc(O)ccc43)[C@@H]1CCC2=O`, in [1], the percent of DMSO control GFP is 101% (inactive). Further, the GFP response vs DMSO is 94.8% (inactive) in experiment [2] and 110% (inactive) in experiment [4]. For the same compound, in [3], the percent response of DMSO control is 90% (inactive). In [5], the GFP response, % of DMSO is 92.1% (inactive). This compound came in with a double positive events in experiment [6] of 59.4%. Further, the vesicle binding response in experiment [6] is 172% (inactive). The inhibition in experiment [7] was 7.22% (inactive); in experiment [10] it was 2.28% (inactive); in experiment [14], 4% (inactive). In addition, the superoxide response (% of plate) in experiment [8] was 102% (inactive). For the same compound, in experiment [9], the aptamer binding inhibition was 7% (inactive). In addition, the response in experiment [11] is -1.47% (inactive). Besides, in experiment [12], the binding (% of control) was 103% (inactive). Further, in [13], the efflux inhibition (fraction of control) was 0.25 (inactive). The differentiation response in experiment [15] is 1.41% (inactive).

Turning to `Nc1cccc2c1nnn2C1OC(CO)C(O)C(O)C1O` (stereo not given), in experiment [1], the percent of DMSO control GFP is 104% (inactive). The GFP response vs DMSO was 94.8% (inactive) in experiment [2] and 85.3% (inactive) in [4]. In addition, the percent response of DMSO control in experiment [3] was 102% (inactive). In [5], the GFP response, % of DMSO is 102% (inactive). The compound also registered a double positive events in experiment [6] of 58%. In addition, in experiment [6], the vesicle binding response was 192% (inactive). For the same compound, the figures for the inhibition in experiment [7], in experiment [10] and in [14] were -3.97% (inactive), -6.04% (inactive) and 4% (inactive), respectively. Further, the superoxide response (% of plate) in experiment [8] is 82.8% (inactive). The aptamer binding inhibition in experiment [9] was 0% (inactive). Further, in experiment [11], the response was 4.02% (inactive). Further, in experiment [12], the binding (% of control) is 105% (inactive). Also, the efflux inhibition (fraction of control) in experiment [13] was -0.05 (inactive). Further, the differentiation response in [15] is -18% (inactive).

Take `CN(C)CCOC(C)(c1ccccc1)c1ccccn1` (stereo not given): the percent of DMSO control GFP in [1] was 100% (inactive). Further, the GFP response vs DMSO is 104% (inactive) in experiment [2] and 83.5% (inactive) in [4]. Also, the percent response of DMSO control in [3] is 93.1% (inactive). Further, the GFP response, % of DMSO in [5] was 93.7% (inactive). The compound further displayed a double positive events in experiment [6] of 63.3%. Besides, the vesicle binding response in [6] was 129% (inactive). The figures for the inhibition in [7], in experiment [10] and in experiment [14] were -1.49% (inactive), 13.9% (inactive) and 6% (inactive), respectively. For the same compound, in [9], the aptamer binding inhibition was 2% (inactive). Further, the response in [16] is 2.25% (inactive); in [11], -1.19% (inactive). Moreover, the binding (% of control) in [12] is 106% (inactive). Further, in [13], the efflux inhibition (fraction of control) was 0.74 (active). Also, the differentiation response in experiment [15] was 13.9% (inactive).

On to `COc1ccc(OC)c(-c2oc3ccccc3c(=O)c2O)c1`, for which, in [1], the percent of DMSO control GFP was 102% (inactive). For the same compound, the values for the GFP response vs DMSO in [2] and in experiment [4] were 96.9% (inactive) and 110% (inactive), respectively. In experiment [3], the percent response of DMSO control was 96.9% (inactive). In addition, in experiment [5], the GFP response, % of DMSO was 101% (inactive). The compound also had a double positive events in experiment [6] of 57%. The vesicle binding response in [6] is 182% (inactive). Moreover, the inhibition in experiment [7] is -8.64% (inactive); in experiment [10], -1.44% (inactive); in [14], -4% (inactive). In addition, the superoxide response (% of plate) in [8] was 102% (inactive). The aptamer binding inhibition in experiment [9] was 2% (inactive). Further, the response in experiment [11] was 5.05% (inactive). Besides, in experiment [12], the binding (% of control) is 97.5% (inactive). Besides, in experiment [13], the efflux inhibition (fraction of control) was -0.01 (inactive). In addition, the differentiation response in [15] is -26% (inactive).

As for `O=C(c1ccc(O)cc1)c1ccc(O)cc1O`, the percent of DMSO control GFP in [1] is 101% (inactive). The GFP response vs DMSO in experiment [2] was 108% (inactive); in experiment [4] it was 101% (inactive). Further, the percent response of DMSO control in experiment [3] is 104% (inactive). The GFP response, % of DMSO in [5] is 99.1% (inactive). This compound came in with a double positive events in [6] of 59.2%. Also, the vesicle binding response in experiment [6] was 122% (inactive). The inhibition in experiment [7] is 4.42% (inactive); in experiment [10], 45.5% (inactive); in experiment [14] it was 6% (inactive). For the same compound, the superoxide response (% of plate) in experiment [8] was 95.7% (inactive). In [9], the aptamer binding inhibition is 3% (inactive). In addition, the response in [11] was -7.71% (inactive). Besides, the binding (% of control) in [12] is 96.9% (inactive). The efflux inhibition (fraction of control) in experiment [13] was 0.06 (inactive). For the same compound, the differentiation response in experiment [15] is 49.9% (active).

The record behind these values is PubChem BioAssay.
